The list is not random: actives were taken first. Their share in the collection is about 1.5%.
MCL1-BIM inh: inhibitors of MCL1 binding to BIM-BH3, primary screen, biochemical, fluorescence polarization. AID 2057, 2009. inhibition, % at 10.9 µM. 0.68% of 320,000 active. Induced myeloid leukemia cell differentiation protein Mcl-1 (Homo sapiens), Q07820. GST-MCL1 / FITC-Bim-BH3 fluorescence polarization;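 active means inhibition above the mean inhibition of all tested compounds plus 3 SD, set per campaign, cut at about 40% in these data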;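 further: 0% = DMSO wells and 100% = unlabeled Bim-BH3 peptide control; higher means more loss of mP so more displacement of Bim peptide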
MEX-5 binding: MEX-5 zinc finger RNA-binding disruptors – biochemical, C. elegans, fluorescence polarization, MLPCN library, primary screen; Zinc finger protein mex-5 (Caenorhabditis elegans), Q9XUB2; MEX-5/FITC-TCR2 RNA binding; active compounds read low; activity score (negative = inhibition of binding), % at 10 µM; 0.38% of 300,000 active; AID 1832, 2009;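 active means inhibition past about -25% in most replicates, and total fluorescence under double the plate's negative control median, limit read from the data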;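 further: 0% = DMSO and -100% = 5 µM competing unlabeled TCR2 RNA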
GLD-1 TGE inh: GLD-1/TGE RNA complex disruptors, primary screen, biochemical, fluorescence polarization. inhibition, % at 5.96 µM. purified GLD-1 + fluorescein TGE RNA. 0.44% of 320,000 active. Female germline-specific tumor suppressor gld-1 (Caenorhabditis elegans), Q17339;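 active means percent inhibition above a per-plate cutoff, the plate mean of test compounds plus 3 SD, cut at about 30% in these data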;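 further: 0% = DMSO wells with GLD-1 and probe and 100% = wells lacking GLD-1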
Bcl-xL primary: inhibitors of human Bcl-xL, primary screen, biochemical, fluorescence polarization, HTS. Bcl-2-like protein 1 (Homo sapiens), Q07817. GST-Bcl-xL / FITC-Bim BH3 peptide fluorescence polarization. inhibition, % at 10.9 µM. 0.7% of 320,000 active;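 active means inhibition above the mean of all tested compounds plus 3 SD, cutoff set per campaign, cut at about 30% in these data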;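 further: 0% = DMSO wells and 100% = unlabeled Bim-BH3 peptide competitor; inhibitors lower millipolarization by displacing the labeled peptide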
EBV gp42 block: Epstein-Barr virus gp42 inhibitors, primary screen, biochemical, uHTS, fluorescence polarization | Glycoprotein 42 (Epstein-Barr virus (strain AG876)), Q1HVG2 | Fluorescence polarization binding assay, mP read-out | inhibition, % (tested at 21.74 µM) | 0.42% of 220,000 active | AID 1085, 2008; in the data active means inhibition above about 50%
E coli Lon inh: inhibitors of E. coli Lon protease, primary screen, biochemical, fluorescence polarization; purified E. coli Lon protease; inhibition, % at 7.94 µM; 0.42% of 360,000 active; AID 602123, 2011; in the data active means inhibition above about 13%, passing the limit was not always enough;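 further: 0% = enzyme with probe and DMSO and 100% = no enzyme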
Target sequence (P0A9M0 whole entry, looked up): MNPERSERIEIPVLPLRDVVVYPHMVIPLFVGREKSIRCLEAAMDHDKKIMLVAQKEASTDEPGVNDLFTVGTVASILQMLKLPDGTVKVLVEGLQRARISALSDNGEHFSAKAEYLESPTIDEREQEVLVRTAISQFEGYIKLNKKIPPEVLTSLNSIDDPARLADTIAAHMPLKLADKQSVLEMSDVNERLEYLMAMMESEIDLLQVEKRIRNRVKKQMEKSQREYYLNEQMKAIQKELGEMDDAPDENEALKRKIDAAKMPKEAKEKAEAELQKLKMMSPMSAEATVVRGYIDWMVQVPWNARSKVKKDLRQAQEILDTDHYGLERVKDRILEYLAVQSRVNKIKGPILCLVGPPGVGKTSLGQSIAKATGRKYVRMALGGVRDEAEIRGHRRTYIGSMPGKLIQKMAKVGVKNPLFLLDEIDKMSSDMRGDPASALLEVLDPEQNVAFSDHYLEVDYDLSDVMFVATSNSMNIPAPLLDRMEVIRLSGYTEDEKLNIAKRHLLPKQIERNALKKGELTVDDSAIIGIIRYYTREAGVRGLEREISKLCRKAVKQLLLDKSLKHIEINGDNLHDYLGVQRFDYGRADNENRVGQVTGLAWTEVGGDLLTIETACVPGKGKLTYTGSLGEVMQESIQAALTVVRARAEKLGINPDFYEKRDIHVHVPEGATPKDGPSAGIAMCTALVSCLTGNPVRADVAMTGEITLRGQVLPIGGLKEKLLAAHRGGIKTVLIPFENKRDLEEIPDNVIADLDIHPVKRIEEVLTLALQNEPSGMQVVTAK
Bcl-xL conf: Bcl-xL inhibitors blocking Bim BH3 binding, confirmation, counter-screen for MCL1 inhibitor project, biochemical, fluorescence polarization | shares compounds with MCL1-BIM inh | GST-Bcl-xL / FITC-Bim BH3 peptide FP binding | inhibition, % at 10.9 µM | 54% of 1,700 active | AID 2166, 2009;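 active means inhibition above a cutoff equal to the mean inhibition of all tested compounds plus 3 SD, cut at about 30% in these data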;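 further: 0% = DMSO wells and 100% = unlabeled Bim BH3 control peptide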
MCL1 BIM confirm: inhibitors of MCL1 binding to BIM-BH3, confirmation, biochemical, fluorescence polarization, triplicate. shares compounds with MCL1-BIM inh. GST-MCL1 / FITC-Bim-BH3 fluorescence polarization. inhibition, % at 10.9 µM. 61% of 1,700 active;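 active means inhibition above the average of all tested compounds plus 3 SD, cut at about 40% in these data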;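 further: 0% = DMSO wells and 100% = unlabeled Bim-BH3 control peptide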
The depositor's hits bear a star.

Results for CCOC(=O)Nc1ccc(NCc2ccc(F)cc2)nc1N ?
MCL1-BIM inh: 191.2*; GLD-1 TGE inh: 132.3*; Bcl-xL primary: 141.4*; E coli Lon inh: -74.0; Bcl-xL conf: 35.6*; MCL1 BIM confirm: 30.6

What do the screens show for `CC(C)N=c1cc2n(-c3ccc(Cl)cc3)c3ccccc3nc-2cc1Nc1ccc(Cl)cc1`?
MCL1-BIM inh: 117.8*; MEX-5 binding: 0.1; GLD-1 TGE inh: 28.7; Bcl-xL primary: 78.0*; E coli Lon inh: 3.2; Bcl-xL conf: active; MCL1 BIM confirm: active

What do the screens show for `CS(=O)(=O)N(CCc1ccccc1)CC(=O)N1CCCCCC1`?
E coli Lon inh: -6.1

How did COC1CCCN(Cc2c(C(=O)N3CCN(C4CCCCC4)CC3)nc3ccccn23)C1 (centres undefined) do in these assays?
MCL1-BIM inh: 70.2*; MEX-5 binding: -12.8; GLD-1 TGE inh: 34.9*; Bcl-xL primary: 61.4*; E coli Lon inh: 13.2; Bcl-xL conf: 39.8*; MCL1 BIM confirm: 41.9*

How did O=C(O)CN1C(=O)/C(=C\c2cc(Br)ccc2OCc2ccc([N+](=O)[O-])cc2)SC1=S do in these assays?
MCL1-BIM inh: 72.3*; MEX-5 binding: -1.7; GLD-1 TGE inh: -0.9; Bcl-xL primary: 27.6; E coli Lon inh: -11.5; Bcl-xL conf: 37.2*; MCL1 BIM confirm: 61.3*

Results for CCCCCn1c(=O)[nH]c2cc(C(=O)NCCN3CCCCC3C)ccc2c1=O (centres undefined) ?
MCL1-BIM inh: -2.4; MEX-5 binding: 2.0; GLD-1 TGE inh: -1.3; Bcl-xL primary: 3.9; E coli Lon inh: 4.8

What do the screens show for `COC(=O)C1=C(C(=O)OC)C(c2ccccc2O)c2sc(=O)[nH]c2S1` (centres undefined)?
MCL1-BIM inh: 53.6*; GLD-1 TGE inh: 2.9; Bcl-xL primary: 33.4*; EBV gp42 block: -0.9; E coli Lon inh: 8.1; Bcl-xL conf: 22.2; MCL1 BIM confirm: 53.9*

How did CC(=O)Oc1ccc2c(c1)O/C(=C\c1ccncc1)C2=O do in these assays?
MCL1-BIM inh: 151.2*; MEX-5 binding: inconclusive; GLD-1 TGE inh: 92.6*; Bcl-xL primary: 125.9*; EBV gp42 block: 77.1*; E coli Lon inh: 79.0*; Bcl-xL conf: 89.7*; MCL1 BIM confirm: 115.3*

How did O=C1NC(=O)c2cc(Br)cc3cccc1c23 do in these assays?
MCL1-BIM inh: 8.3; MEX-5 binding: 1.2; GLD-1 TGE inh: -2.8; Bcl-xL primary: 7.2; EBV gp42 block: 13.7; E coli Lon inh: -5.2

Results for N#C/C(=C\c1cccs1)C(=O)Nc1ccccn1 ?
MCL1-BIM inh: 56.6*; MEX-5 binding: -19.6; GLD-1 TGE inh: 29.8; Bcl-xL primary: 55.3*; EBV gp42 block: 24.3; E coli Lon inh: 9.6; Bcl-xL conf: 49.5*; MCL1 BIM confirm: 71.3*

How did O=C(O)c1ccccc1-c1ccccc1C(=O)Nc1cccc(O)c1 do in these assays?
MCL1-BIM inh: 0.7; MEX-5 binding: 0.1; GLD-1 TGE inh: -0.1; Bcl-xL primary: 2.3; EBV gp42 block: -23.9; E coli Lon inh: -0.2

Results for CCOC(=O)Sc1nc2ncncc2[nH]1 ?
E coli Lon inh: -21.4

How did N#Cc1c(SCC(=O)Nc2nccs2)sc2c(O)cc(=O)[nH]c12 do in these assays?
MCL1-BIM inh: 49.6*; MEX-5 binding: -6.6; GLD-1 TGE inh: -4.6; Bcl-xL primary: 17.4; E coli Lon inh: -32.6; Bcl-xL conf: 15.4; MCL1 BIM confirm: 14.4

Results for CC(C)(C)OC(=O)N[C@@H](Cc1ccccc1)C(=O)N1CCC(C(=O)NCC(=O)O)CC1 ?
MCL1-BIM inh: -0.3; MEX-5 binding: 4.3; GLD-1 TGE inh: 1.2; Bcl-xL primary: 2.9; E coli Lon inh: 7.3

What do the screens show for `CCC(=O)N(Cc1cc2ccc(C)cc2n2nnnc12)C1CCCCC1`?
MCL1-BIM inh: -1.8; MEX-5 binding: 1.3; GLD-1 TGE inh: 8.4; Bcl-xL primary: 1.8; EBV gp42 block: -20.0; E coli Lon inh: -3.2

Results for CCn1cc(C(=O)NCC(C)C)c(=O)c2cc(F)c(N3CCN(C)CC3)cc21 ?
MCL1-BIM inh: 0.4; MEX-5 binding: -1.4; GLD-1 TGE inh: 5.6; Bcl-xL primary: 2.4; EBV gp42 block: -10.9; E coli Lon inh: -3.7

What do the screens show for `COc1ccc(OC)c2[nH]c(=O)c(CCNS(=O)(=O)c3ccc(C)cc3)cc12`?
MCL1-BIM inh: 5.8; MEX-5 binding: 0.2; GLD-1 TGE inh: -1.8; Bcl-xL primary: 6.0; EBV gp42 block: 8.0; E coli Lon inh: -12.8

What do the screens show for `Nc1sccc1C(=O)c1ccc(Cl)cc1`?
MEX-5 binding: -0.4; EBV gp42 block: -10.4; E coli Lon inh: -25.9

Results for CN=Cc1nc(-c2ccccc2)oc1O ?
MCL1-BIM inh: -3.3; MEX-5 binding: 6.4; GLD-1 TGE inh: 4.3; Bcl-xL primary: -2.9; EBV gp42 block: -3.0; E coli Lon inh: -3.6

Results for COc1ccccc1CNC(=O)CN1C(=O)c2cccc(N)c2C1=O ?
MCL1-BIM inh: 107.0*; MEX-5 binding: -0.4; GLD-1 TGE inh: 103.2*; Bcl-xL primary: 93.2*; E coli Lon inh: -1.6; Bcl-xL conf: 43.4*; MCL1 BIM confirm: 54.3*

How did Cn1c(NCCc2ccccc2)cc(=O)n(C)c1=O do in these assays?
MCL1-BIM inh: 1.3; MEX-5 binding: -0.4; GLD-1 TGE inh: 6.0; Bcl-xL primary: 2.5; EBV gp42 block: 1.6; E coli Lon inh: -1.1

How did c1coc(-c2nnc(-c3ccco3)nn2)c1 do in these assays?
MCL1-BIM inh: 75.0*; MEX-5 binding: -58.9*; GLD-1 TGE inh: 7.6; Bcl-xL primary: 42.7*; E coli Lon inh: 1.8; Bcl-xL conf: 39.2*; MCL1 BIM confirm: 68.3*

Results for COc1ccc(C2=NS(=O)(=O)N(C)C(C(=O)N3CCCCC3)=C2)cc1OC ?
MCL1-BIM inh: -9.2; MEX-5 binding: -0.8; GLD-1 TGE inh: 7.0; Bcl-xL primary: 0.1; E coli Lon inh: -10.2

High-throughput results deposited in PubChem by several laboratories.
